Calls of active or inactive are those of the source. The calls were made as follows: active = hit-call score of the fitted dose curve at least 0.9, where 1 is the maximum; inactive = score below 0.9.

This test can be described thus: ATG_TA_CIS: Attagene CIS-FACTORIAL HepG2 Assay for human TA Basal Promoter (AID 2282964). Conditions: HepG2 Attagene CIS-factorial TA basal promoter reporter; actives raise or lower the signal. As for the experimental part: ATG_CIS is a cell-based, multiplexed-readout assay that uses HepG2, a human liver cell line, with measurements taken at 24 hours after chemical dosing in a 24-well plate.ATG_TA_CIS is one of 52 assay component(s) measured or calculated from the ATG_CIS assay. It is designed to make measurements of mRNA induction, a form of inducible reporter, as detected with fluorescence intensity signals by Reverse transcription polymerase chain reaction (RT-PCR) and Capillary electrophoresis technology.Data from the assay component ATG_TA_CIS was analyzed into 1 assay endpoint. This assay endpoint, ATG_TA_CIS, was analyzed with bidirectional fitting relative to DMSO as the negative control and baseline of activity. Using a type of inducible reporter, measures of mRNA for gain or loss-of-signal activity can be used to understand the background control at the transcription factor-level as they relate to the gene . Furthermore, this assay endpoint can be referred to as a secondary readout, because this assay has produced multiple assay endpoints where this one serves a background control function. To generalize the intended target to other relatable targets, this assay endpoint is annotated to the background measurement intended target family, where the subfamily is internal marker.
Human liver HepG2 cells are transiently transfected with multiple reporter transcription units (MRTUs) in 6-well plates using FuGene 6 reagent (Roche; 3 ml FuGene/1 mg DNA). The MRTU constructs are regulated by a cis-regulating element (promoter). […] A major difference between the CIS and TRANS system is that in CIS activities of endogenous TFs are measured, whereas the TRANS assay evaluates changes in activities of exogenous, chimeric NR-Gal4 proteins. […] At the end of 24 hour incubation, total RNA was isolated using TriZol reagent (Invitrogen). The isolated RNA is then reverse-transcribed using oligo(dT) primer and Mo-MLV reverse transcriptase (Invitrogen) with DNAse I (Ambion) treatment for 30 min. The one-tenth of the produced cDNA was amplified by PCR using Taq DNA polymerase (Invitrogen) and two reporter sequence-specific primers. The PCR products were fluorescently labeled by primer extension with 6-arboxyfluorescein (6-FAM) 5'-labeled reporter sequence-specific primer (2 min at 95 C, 20 s at 68 C and 10 min at 72 C) and these products were digested with 5U of HpaI (New England Biolabs) for 2h at 37 C. The fragments were purified using Qiaquick PCR columns (Qiagen), analyzed on an ABI 3130xL genetic analyzer (Applied Biosystems) with peak positions identified by using a set of X-rhodamine (ROX)-labeled MapMarker1000 molecular weight standards (BioVentures). The raw capillary electrophoresis data was processed using Attagraph software (Attagene).
For `COc1ccc(CCO)cc1`, the outcome was inactive.

As to `Cc1cc(=O)oc2cc(N(C)C)ccc12`, the outcome was inactive. For the molecule `CCCCCCCCc1ccc(S(=O)(=O)O)cc1`, the result was inactive. Next, `O=CN1CCOCC1`: “inactive”; `CC1CC(O)CC(C)(C)C1` (stereo not given): “inactive”.

Take `CCCCCCC(=O)c1ccccc1`: the call was inactive.

With `CC(C)C(OC(=O)c1ccccc1)C(C)(C)COC(=O)c1ccccc1` (stereo not given), the molecule was classed as inactive. Regarding `CC(=O)c1ccccn1`, the call was inactive. To `CCc1ccc(O)c(OC)c1` belongs “inactive”; to `CC1(C)C2=CCCC(C)(C)[C@]23CC[C@H]1C3`, “inactive”. To `C/C=C(\C)C(=O)OCCc1ccccc1` belongs “inactive”; to `Cc1ccc(-c2ccccc2)cc1`, “inactive”; to `CCCCC(CC)C(=O)OC(C)C` (stereo not given), “inactive”. With `COCCOC(=O)c1ccccc1C(=O)OCCOC`, the outcome was inactive.

As for `CN(C)c1ccncc1`, the molecule was called inactive. To `CC1(C)C(=O)N(Cl)C(=O)N1Br` belongs “inactive”. For `Cc1ccc(N)c(S(=O)(=O)O)c1`, the call was inactive. On to `NCc1ccco1`, for which the outcome was inactive. Next, `CCCC(=O)c1ccccc1`: “inactive”; `C[C@H](CCC(=O)NCC(=O)O)[C@H]1CC[C@H]2[C@@H]3[C@H](O)C[C@@H]4C[C@H](O)CC[C@]4(C)[C@H]3C[C@H](O)[C@]12C`: “inactive”. Next, `CC1C2CC(CC2C2CCCC(O)C2)C1(C)C` (stereo not given): “inactive”. To `COC(C)(C)CCCC(C)CC=O` (stereo not given) belongs “inactive”; to `C=C(C)C(=O)OCC(CC)(COC(=O)C(=C)C)COC(=O)C(=C)C`, “inactive”; to `CC[N+](C)(CC)CC`, “inactive”. Consider `CCc1ncc(C)[nH]1`, for which the molecule was called inactive. For the molecule `CCCCCCC(O)CCCCCCCCCCC(=O)O` (stereo not given), the result was inactive.

Turning to `Nc1ccc2c(O)cc(S(=O)(=O)O)cc2c1`, the result was inactive. Regarding `Cc1cc(C)nc(NS(=O)(=O)c2ccc(N)cc2)n1`, the molecule was classed as inactive.

As to `Cc1cc(CCC(=O)OCCOCCOCCOC(=O)CCc2cc(C)c(O)c(C(C)(C)C)c2)cc(C(C)(C)C)c1O`, the molecule was classed as inactive. To `O=C(O)c1cccnc1C(=O)O` belongs “inactive”.

As for `CC(C)(C)CC(C)(C)c1ccc(OCCOCC[N+](C)(C)Cc2ccccc2)cc1`, the molecule was called inactive. Next, `C=COCCOCCOC=C`: “inactive”. To `CCN(CCN)c1cccc(C)c1` belongs “inactive”; to `Nc1ccc(N)c2c1C(=O)c1ccccc1C2=O`, “inactive”; to `C=Cc1ccc(C(C)(C)C)cc1`, “inactive”. To `Nc1ccc2cc(S(=O)(=O)O)cc(O)c2c1N=Nc1ccccc1C(F)(F)F` belongs “inactive”; to `NC(=S)NNC(N)=S`, “inactive”. With `Nc1ccc(NCCO)c([N+](=O)[O-])c1`, the outcome was inactive. As for `CCOC(=O)CC(C)O` (stereo not given), the call was inactive.

Take `CCc1ccc(O)cc1`: the molecule was called inactive.

Values taken from PubChem BioAssay (EPA / NIEHS).
